Laboratory results taken from PubChem BioAssay AID777 (Sanford-Burnham Center for Chemical Genomics, 2007).
Hit rate of the full screen: of about 96,000 compounds, about 19,000 (20%) were called active. These entries were drawn from the full list. A number with no mark means an inactive call.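 Rule for the calls: active = blocking of liver enzyme CYP2C9 beyond about 50% at 5 µM (limit read from the data); inactive = the rest.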

What follows are compounds tested against Cytochrome P450 2C9 (Homo sapiens) (UniProt P11712) (assay: blockers of cytochrome P450 2C9 activity – biochemical, luminescence, ADME assay, primary screen (AID 777)). Conditions: CYP2C9 Supersomes, luciferin-H conversion, at 5 µM, active compounds read high.
Cytochrome P450 2C9 (Homo sapiens), sequence (P11712 whole entry, looked up): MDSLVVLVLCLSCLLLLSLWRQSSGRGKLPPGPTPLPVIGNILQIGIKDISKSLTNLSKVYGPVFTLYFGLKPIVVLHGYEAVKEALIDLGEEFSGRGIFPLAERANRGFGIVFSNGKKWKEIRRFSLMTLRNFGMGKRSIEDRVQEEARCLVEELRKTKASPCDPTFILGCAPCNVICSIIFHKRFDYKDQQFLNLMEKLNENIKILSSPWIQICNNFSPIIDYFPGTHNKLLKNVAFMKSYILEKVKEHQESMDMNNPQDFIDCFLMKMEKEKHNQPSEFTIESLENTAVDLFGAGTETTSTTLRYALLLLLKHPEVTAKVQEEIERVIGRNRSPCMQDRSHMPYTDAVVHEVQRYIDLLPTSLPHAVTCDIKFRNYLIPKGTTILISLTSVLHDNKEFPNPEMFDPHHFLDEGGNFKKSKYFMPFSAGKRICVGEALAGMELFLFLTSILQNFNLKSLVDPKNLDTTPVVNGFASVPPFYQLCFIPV

Structure (SMILES) | inhibition
Cc1ccc(Cc2cnc(N)s2)o1 | 3%
Cc1ccc(NC(=S)NC(=O)c2ccc(-c3ccccc3)cc2)c(C)c1 | 19%
COc1cc(C2CC(=O)N3CN(Cc4ccccc4)CSC3=C2C#N)ccc1OCc1ccccc1 (configuration not stated) | 86.4% (active)
O=C(c1ccccc1-c1ccccc1)N1CCOCC1 | 5%
COc1ccc(C2CC(=O)C=C(NCC3CCCO3)C2)cc1 (configuration not stated) | 9.3%
Cc1ccc(-n2ncc3c(N4CCN(c5ccc(F)cc5)CC4)ncnc32)c(C)c1 | -9.7%
COC(=O)c1ccc(NC(=O)c2ccccc2NS(=O)(=O)c2ccccc2)cc1 | 96.1% (active)
O=C(COc1ccccc1)N1CCc2ccccc2C1 | 39.9%
COc1ccc(CN2C(=O)CN=C2Nc2ccc(C)cc2C)cc1 | 31.5%
COc1cccc2cc(C(=O)N(C)C)c(=O)oc12 | -103%
c1ccc(COc2nsnc2N2CCOCC2)cc1 | 30.3%
Brc1cccc(-c2nnc3n2CCC3)c1 | -21.9%
COC(=O)c1[nH]c2ccccc2c1NC(=O)CN1CCCc2ccccc21 | 88.7% (active)
Cc1sc(NC(=S)NC(=O)c2cccs2)nc1-c1ccc(CC(C)C)cc1 | 14.4%
CCCc1cc(-c2n[nH]c(=S)n2Cc2ccccc2)cs1 | 38.6%
COc1ccc(C(=O)Cc2cnn(-c3ccccc3)c2)c(O)c1 | 5%
Cc1c(Cl)c([N+](=O)[O-])nn1Cc1ccc(C(=O)N/N=C\c2cc(Cl)ccc2O)o1 | 41.2%
CCCc1nnc(NC(=O)c2cccs2)s1 | 14.9%
O=C(COc1ccc(F)cc1)N(CC1=CCS(=O)(=O)C1)c1ccccc1 | -18.6%
CCCC(=O)Nc1ccc(C(=O)NCCCn2ccnc2)cc1 | 42.1%
O=C(Nc1ccccc1)OCc1cc(-c2ccc(Cl)cc2)on1 | 16.9%
CCCCNCc1ccc(SC)cc1 | 4.1%
Cc1nn(CC(=O)Nc2nc3ccccc3s2)c(C)c1[N+](=O)[O-] | 89.2% (active)
Brc1cnc(N2CCCC2)nc1N1CCCCC1 | -15.1%
COC(=O)c1c(CCl)noc1C(=O)NC(C)C | -0.5%

Structure (SMILES) | inhibition
CCN1CCN(C(=O)/C=C\C(=O)O)CC1 | -4.2%
CCOC(=O)Cc1csc(NC(=O)C(C)(C)C)n1 | 30.2%
Fc1c(F)c(C(F)(F)F)c(F)c(F)c1N1CCN(c2ccc3nnc(C(F)(F)F)n3n2)CC1 | 5.9%
COC(=O)c1ccc(NC(=O)CN(c2ccc(C)cc2)S(=O)(=O)c2c(C)n[nH]c2C)cc1 | 91.4% (active)
CCN(CC)Cc1csc2ccc(Br)cc12 | -14.3%
Cc1ccc(S(=O)(=O)N2CCC(C(=O)NCC3CCCO3)CC2)cc1 (configuration not stated) | -9.7%
CN(C)/C=C(/C(=O)c1ccc(Cl)cc1)S(=O)(=O)c1ccccc1 | -9.5%
ON=C1/C(=N\O)CC2(C/C1=N/O)OCCO2 | -14.6%
Cc1cc(=O)[nH]c(SCC(=O)N2c3ccccc3CC2C)n1 (configuration not stated) | 8%
CCOCCCNC(=O)C(NC(=O)c1ccc(=O)[nH]c1)c1ccc(C)cc1 (configuration not stated) | 16.2%
Cc1ccccc1NC(=O)c1cnn(-c2ccccc2)c1NC(=O)c1ccco1 | 1.2%
CC(Oc1ccc(Cl)cc1)C(=O)Nc1ncccn1 (configuration not stated) | 0.9%
CCN(CC)Cc1c(C(=O)OC)nnn1-c1nonc1N | -22.1%
Cc1ccc(OCC(=O)Nn2cnc3ccccc32)cc1 | 6.6%
CCCN1CCN(C(=O)Cn2ncc3ccccc32)CC1 | 1%
CC(C)n1c(SCC(=O)Nc2ccccc2N2CCCCC2)nc2c1c(=O)n(C)c(=O)n2C | 87.2% (active)
Cn1c(=O)cc(SCC(=O)N2CCN(C(=O)c3ccco3)CC2)c2ccccc21 | -14%
Cc1ccc(NC(=O)c2nc[nH]c2C(=O)N2CCCCC2)c(C(=O)c2ccccc2)c1 | 40.9%
Cn1cccc1Cc1nnc(SCC(=O)NCc2ccc3c(c2)OCO3)n1CCc1ccccc1 | 55% (active)
CN1CCN(Cc2nc3c(c(=O)n(C)c(=O)n3C)n2Cc2cccc3ccccc23)CC1 | -8.7%
Cc1cccc(NC(=O)C(C)N2C(=O)C3C4CC(C(Br)C4Br)C3C2=O)c1 (configuration not stated) | 51.6% (active)
O=C(Nc1cccc2c1CCCC2)C1CCN(C(=O)NC2CCCCC2)CC1 | 1.9%
C/C(=N\NC(=O)c1ccccc1C)c1ccc(N2CCOCC2)cc1 | -40.9%
CCOc1ccc(OCc2ccc(C(=O)Nc3cccc(C)n3)o2)cc1 | 40.9%
O=C(Cn1cnc2c(nnn2-c2ccccc2)c1=O)N1CCC(Cc2ccccc2)CC1 | -30.4%

Structure (SMILES) | inhibition
C=CCn1c(C(C)NC(=O)CC)nc2ccccc21 (configuration not stated) | -3.6%
COc1ccc(CCNC(=O)CCCCn2c(=O)[nH]c3ccccc3c2=O)cc1OC | 68.4% (active)
CCOc1ccccc1C1CC(c2ccc(Cl)cc2)Nc2nc(N)nn21 (configuration not stated) | 51.1% (active)
Cc1noc(C)c1C(=O)OCC(=O)/C=C1\N(C)c2ccccc2C1(C)C | 55.7% (active)
COC(=O)COc1ccc(S(=O)(=O)Nc2ccc(NC(C)=O)cc2)cc1 | 61.2% (active)
CCCCN=C(N)/C(C(=O)OCC)=C(\O)c1ccc(OC)cc1 | 20.5%
CCCOC(=O)Cc1c(O)c2ccccc2[nH]c1=O | -19.5%
NC(=O)C1CCN(C2OC(=O)c3ccccc32)CC1 (configuration not stated) | -3.4%
COCCn1c(-c2ccc(OC)c(OC)c2)nc2ccccc21 | -20%
COc1ccc(S(=O)(=O)N2CCCC2)c(C)c1C | -147%
COc1ccc(C(=O)Nc2nncs2)c(OC)c1 | -1.4%
O=C(O)CCC(=O)N(Cc1cccs1)Cc1cccs1 | 31.5%
Cc1cc(NC(=O)Nc2ccccc2)n(-c2ccccc2)n1 | 14.5%
COc1cccc(NC(=O)Cc2ccc(C)cc2)c1 | 21.1%
CC1(C)CC(=O)C2=C(C1)NCN(CCCN1CCOCC1)C2 | 3.8%
COc1ccccc1C(=O)N1CCN=C1SCc1cccnc1 | 58.4% (active)
COc1ccc(CNC(=O)C2CCN(S(=O)(=O)N3CCOCC3)CC2)cc1 | -2.7%
COc1ccc(OC)c2c1sc(=NC(=O)CN1C(=O)CCC1=O)n2C | 2.3%
CC(C)(C)NC(=O)Cn1cnc([N+](=O)[O-])n1 | -14.1%
CSc1cccc(NC(=O)C2CCCN2S(=O)(=O)c2ccc3c(c2)CCC(=O)N3)c1 (configuration not stated) | 81.6% (active)
Cc1ccc(O)c(CNc2nc3ccccc3n2C)c1 | 21.9%
O=C1CCC(Cc2ccccc2)N1 (configuration not stated) | 2%
O=c1c(-c2ccccc2)coc2c(CN3CCOCC3)c(O)ccc12 | 7.7%
O=C(c1ccco1)N(Cc1nc2ccccc2c(=O)[nH]1)C1CCCC1 | -20.5%
O=c1c2ccccc2nnn1CSc1nnnn1-c1ccccc1 | -35.7%

Structure (SMILES) | inhibition
CCCCn1ccnc1C(=O)c1cccc(S(=O)(=O)N2c3ccccc3CC2C)c1 (configuration not stated) | 68.5% (active)
O=C(NC1CCCCC1)c1cc([N+](=O)[O-])ccc1N1CCOCC1 | 1.4%
Cc1ccc(N(CC(=O)Nc2cc(C)cc(C)c2)S(=O)(=O)c2cccc3nonc23)cc1 | 48.7%
CCOC(=O)N1CCN(C(=O)c2cc3c(ccc4ccccc43)oc2=O)CC1 | 45.9%
CCOc1cccc(-c2nn3c(-c4ccccn4)nnc3s2)c1 | 23.2%
Cc1csc(NC(=O)CN2CCCCCC2)n1 | 0.6%
c1cc(-c2nn[nH]n2)ccc1CN1CCCCC1 | -10.5%
C=CCNC(=O)c1sc(SC)cc1-c1ccc(Cl)cc1 | 64% (active)
CCOC(=O)C1=C(CSc2nccn2C)NC(=O)NC1c1ccc(OC)cc1 (configuration not stated) | 17.2%
COC(=O)c1cc(C(=O)CSc2nc(C)cc(C)n2)ccc1O | 6%
CC(C)(C)n1c(=O)[nH]c2c(c1=O)CCC2 | -7.2%
COCCn1c(C)cc(C(=O)CSc2ncnc3sc4c(c23)CCC4)c1C | -41.7%
Cc1ccccc1NC(=S)Nc1cccc([N+](=O)[O-])c1 | 22.3%
CC1(C)CC(=O)C2=C(C1)N=C1SCCC(=O)N1C2c1ccc(C(F)(F)F)cc1 (configuration not stated) | -19.2%
N#CC(=C1CCCC1)c1nc(-c2ccc(Cl)cc2)cs1 | -6.8%
O=C(OCC(=O)N1CCCC1)c1ccco1 | 5.6%
CN(Cc1ccccc1)c1nc2c(c(=O)[nH]c(=O)n2C)n1CCSc1nc2ccccc2[nH]1 | 67.2% (active)
Cc1[nH]c2ccccc2c1C(=O)CSCC(=O)O | -30.3%
COc1ccc(-c2c(C(C)=O)c(C)nc3sc4c(=O)n(-c5ccc(C)cc5)nnc4c23)cc1 | 85.6% (active)
O=C(NCc1cccnc1)c1cn(-c2ccccc2)nc1-c1cccs1 | 95.7% (active)
CCCCNC(=O)CSc1nc2ccc(NC(=O)CSc3nnc(COc4ccccc4C)n3C)cc2s1 | 75.1% (active)
O=C(CN1CCOCC1)Nc1c2c(nc3c1CCC3)CCC2 | -11.6%
